Calls of active or inactive are those of the source. How the calls were made is not given here.
Test system: Aerobactin synthetase IucA (Klebsiella pneumoniae hvKP1)
Experiment: Biochemical IucA enzyme inhibition primary screen of the Spectrum library (AID 1346200);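 further: 100% = wells without compound and 0% = wells lacking enzyme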
Settings: malachite green pyrophosphate, A620, at 8 µM, stronger effect = lower value

Q: Which activity remaining does the source give for COc1ccc(C(Cl)=C(c2ccc(OC)cc2)c2ccc(OC)cc2)cc1 here?
A: 117% (inactive)

Q: CC(=O)O[C@]1(C(C)=O)CCC2C3C=C(C)C4=CC(=O)CCC4(C)C3CCC21C (some centres undefined) was tested. Which activity remaining did it give?
A: 98% (inactive)

Q: CCCCC(CC)CN1CN(CC(CC)CCCC)CC(C)(N)C1 (centres undefined) was tested. Which activity remaining did it give?
A: 89.7% (inactive)

Q: Which activity remaining does the source give for CC1(C)CC[C@@]2(C(=O)O)C(C1)C1=CCC3[C@@]4(C)CC[C@H](O)C(C)(C)C4CC[C@@]3(C)[C@]1(C)C[C@@H]2O (some centres undefined) here?
A: 99.8% (inactive)

Q: C=CCCCCCCCCCCCC(O)CC(O)COC(C)=O (centres undefined) was tested. Which activity remaining did it give?
A: 116% (inactive)

Q: How did the activity remaining turn out when CCC(CCC(C)[C@H]1CCC2C3CC=C4C[C@@H](O)CC[C@]4(C)C3CC[C@@]21C)C(C)C (some centres undefined) was run?
A: 114% (inactive)

Q: How did the activity remaining turn out when COc1ccc(-c2oc3cc(OC)c(OC)c(OC)c3c(=O)c2OC)cc1OC was run?
A: 83.1% (inactive)

Q: With C=CCSC[C@@H](N)C(=O)O as the molecule, how does the activity remaining read?
A: 98.6% (inactive)

Q: With O[N+]1=CC=CCC1=S.On1ccccc1=S.[Zn] as the molecule, how does the activity remaining read?
A: 92.5% (inactive)

Q: Which activity remaining does the source give for CCCOc1ccc2nc(NC(=O)OC)[nH]c2c1 here?
A: 98.2% (inactive)

Q: Which activity remaining does the source give for CC(=O)N(O)CCCCCNC(=O)CCC(=O)N(O)CCCCCNC(=O)CCC(=O)N(O)CCCCCN here?
A: 117% (inactive)

Q: For COC(=O)C[C@H]1C(C)(C)C(=O)[C@@H]2CC3=C(CC[C@]4(C)C3=CC(=O)O[C@H]4c3ccoc3)C1(C)C2=O, which activity remaining is on record?
A: 121% (inactive)

Q: For O=c1[nH]c2cc(Cl)c(Cl)cc2[nH]c1=O, which activity remaining is on record?
A: 121% (inactive)

Q: With CN1CCN(CCC=C2c3ccccc3Sc3ccc(S(=O)(=O)N(C)C)cc32)CC1 as the molecule, how does the activity remaining read?
A: 116% (inactive)

Q: Which activity remaining does the source give for CCC(C(=O)O)c1ccccc1 (centres undefined) here?
A: 123% (inactive)

Q: Which activity remaining does the source give for CC1=C2[C@@H](CC1)[C@@H](C)CC[C@@H]2/C=C(\C)C(=O)O here?
A: 113% (inactive)

Q: With COc1cccc2c1CCC1CC(=O)CC[C@]21C (some centres undefined) as the molecule, how does the activity remaining read?
A: 119% (inactive)

Q: Which activity remaining does the source give for Cc1ccc(C(=O)C(C)CN2CCCCC2)cc1 (centres undefined) here?
A: 113% (inactive)

Q: Which activity remaining does the source give for Cc1cc(=O)oc2cc(O)c(O)cc12 here?
A: 118% (inactive)

Q: How did the activity remaining turn out when C=CCc1ccc(O)c(OC)c1 was run?
A: 115% (inactive)

Q: How did the activity remaining turn out when CC(=O)O[C@@H]1CC2C(C)(C)C=CC(=O)[C@]2(C)C2CC[C@@]3(C)[C@H](c4ccoc4)OC(=O)C4OC43[C@@]21C (some centres undefined) was run?
A: 119% (inactive)

Q: Which activity remaining does the source give for Oc1ccc(Cl)cc1Cc1cc(Cl)ccc1O here?
A: 108% (inactive)

Q: Which activity remaining does the source give for CC(=O)OC1CCC23CC1(C)CCC2C(C)(C)CC3OC(C)=O (centres undefined) here?
A: 105% (inactive)

Q: Which activity remaining does the source give for CC(=O)[C@@]1(O)CCC2C3C=C(Cl)C4=CC(=O)[C@@H]5CC5[C@]4(C)C3CC[C@@]21C (some centres undefined) here?
A: 105% (inactive)

Source: PubChem BioAssay
